# Source: PubChem (National Center for Advancing Translational Sciences (NCATS))
# NPC1 prom act = NPC1 promoter activation; Huh7 NPC1 promoter luciferase reporter, 24 h; Potency, µM (top dose mostly 9.22 µM), for the others: top-dose activation, hits mostly activators; AID 485313; 2.4% of 320,000 active; also: % of control where 0% means no effect; nearly all actives have a fitted effect of over 60% in size
#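 Compounds in DMSO were transferred onto Huh7 NPC1-luciferase reporter cells pre-incubated 2 h; after 24 h at 37 °C, Amplite reagent was dispensed and luminescence recorded 10 min later.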
# ELG1 genotox = induces genotoxicity in HEK293T cells with luciferase-tagged ELG1; AID 504466; HEK293T ELG1-luciferase reporter, luminescence, 16 h; Potency, µM (doses to about 46 µM), for inactives: top-dose activity change, positive = activation, usual class: activators; 1.3% of 330,000 active; also: % of control where 0% means no effect; nearly all actives have a fitted effect of over 60% in size
#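 Screening used a luciferase reporter fused to human ELG1 in HEK293T cells. Luminescence was read on a CCD plate imager after 16 hr exposure and 30 min ONE-Glo incubation.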
# Rab9 promoter act = activators of Rab9 promoter; 2.8% of 320,000 active; Huh7 Rab9 promoter-luciferase reporter, luminescence, 24 h; Potency, µM (top dose mostly 9.22 µM), without a hit: at the top dose activation, negative = inhibition, hits mostly activators; also: % of control where 0% means no effect; nearly all actives have a fitted effect of over 60% in size
#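 Measured in stably transfected Huh7 cells bearing a Rab9 promoter–luciferase construct: 24 h compound treatment at 37 °C, followed by luminescence detection.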
# SMN2 splice enh = enhancers of SMN2 splice variant expression; HEK293 SMN2-luciferase splicing reporter, luminescence, 30-36 h; Potency, µM (doses to about 46.1 µM), for inactives: at the top dose activity change, positive = activation, hits mostly activators; 2.8% of 210,000 active; AID 1458; also: % of control where 0% means no effect; nearly all actives have a fitted effect of over 55% in size
#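 qHTS luciferase splicing reporter: luminescence rises when SMN2 exon 7 is included in transfected HEK293 cells. Compound exposure lasted 30-36 h at 37C, with 4.5 mM final sodium butyrate as control, followed by a ONE-Glo read.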
# FLuc counter = firefly luciferase modulation, counter-screen for miR-21 project | P08659 | purified FLuc, Km substrates, luminescence inhibition | Potency, µM (doses to about 57.5 µM), inactives show top-dose activity change, negative = inhibition, hits mostly inhibitors | 6.9% of 360,000 active | AID 588342;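 also: plate controls were vehicle for no effect and reference inhibitor for full effect; nearly all actives have a fitted effect of over 55% in size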
# Target sequence (P08659 whole entry, looked up): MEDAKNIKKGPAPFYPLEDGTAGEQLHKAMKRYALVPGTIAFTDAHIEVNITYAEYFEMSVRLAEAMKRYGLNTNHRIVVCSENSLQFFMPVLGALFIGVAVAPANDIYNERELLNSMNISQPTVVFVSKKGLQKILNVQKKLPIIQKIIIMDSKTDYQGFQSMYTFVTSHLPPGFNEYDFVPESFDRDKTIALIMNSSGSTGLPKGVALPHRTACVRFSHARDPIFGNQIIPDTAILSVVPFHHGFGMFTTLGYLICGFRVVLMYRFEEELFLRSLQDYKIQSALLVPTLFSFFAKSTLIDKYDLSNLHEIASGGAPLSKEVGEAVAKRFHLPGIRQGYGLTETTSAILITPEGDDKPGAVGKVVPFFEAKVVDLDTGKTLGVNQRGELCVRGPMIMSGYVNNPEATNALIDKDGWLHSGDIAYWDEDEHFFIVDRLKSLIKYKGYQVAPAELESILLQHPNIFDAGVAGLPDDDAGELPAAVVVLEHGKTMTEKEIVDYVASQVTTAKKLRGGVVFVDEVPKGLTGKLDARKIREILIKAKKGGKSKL
#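 Biochemical qHTS of compounds, final roughly 60 µM downward over six points, against 10 nM purified firefly luciferase using Km concentrations of substrates (10 uM D-luciferin, 10 uM ATP) in Tris acetate pH 7.5 buffer; luminescence output.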
# ELG1 repair inh = blocks ELG1-dependent DNA repair in HEK293T cells. HEK293T ELG1-luciferase reporter, luminescence, 16 h; DNA damage induced by 5-fluorouridine. Potency, µM (titrated, usually from 46.1 µM), for the others: at the highest dose activity change, negative = inhibition, hits mostly inhibitors. 2.3% of 330,000 active; also: % is scaled to controls: 0 for no effect and ±100 for the full control effect; nearly all actives have a fitted effect of over 55% in size
#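 Step one: seed 2,000 cells per well. Step two: pin-transfer compound or DMSO alongside 5-fluorouridine. Step three: incubate 16 hr, 37 °C, 5% CO2. Step four: add ONE-Glo, wait 30 min, read luminescence.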
# Starred values were filed as active, the others as inactive; u = inconclusive; x = no result shown; [ ] = dose if it differs, or a comment. Only some compounds are listed: those with a hit (about 9.2% of all), similar ones and a draw of the others. Calls follow the shape of the dose curve; as a rule, active = well fitted curve in the direction sought with a large enough effect; inconclusive = small, poorly fitted or top-dose-only effect, or another doubt; inactive = no such curve, though single readings can be large; an effect the other way counts as inactive or inconclusive. Potency is read from the fitted curve at half-maximal effect.
SMILES,NPC1 prom act,ELG1 genotox,Rab9 promoter act,SMN2 splice enh,FLuc counter,ELG1 repair inh
C=C(C)C(=O)N1CC2(CC(c3cccc(NC(=O)CC)c3)=NO2)C[C@H]1C(N)=O (stereo partly specified),-5%,3%,-10%,x,-1%,15%
Cc1ccc(NC(=O)C2=CN3CCS(=O)(=O)N=C3C=C2)cc1,x,2%,x,x,x,16%
COc1ccc(C(=O)NCCc2ccccc2)cc1OC,u,17%,4µM*,x,u,u
Cc1cccc(N2CCN(C(=O)c3ccc(Cl)c(S(=O)(=O)NCc4ccco4)c3)CC2)c1C,-7%,-16%,-1%,-24%,-1%,18µM*
Cn1cccc1-c1nc2ccc([N+](=O)[O-])cc2[nH]1,2.8µM*,u,2.2µM*,x,12µM*,u
CCCCCCCCNC(=O)CCNC(=O)c1ccc(C(C)(C)C)cc1,2%,-4%,-2%,-34%,1%,-21%
O=C(N/N=C/C(Br)=C/c1ccccc1)C(O)c1ccccc1 (stereo unspecified),22%,4%,28%,x,15µM*,u
CNc1ccc(Br)cc(C(=O)/C=C/c2ccc(Cl)cc2Cl)c1=O,-10%,-10%,-32%,x,u,u
Cc1nc2ccc([N+](=O)[O-])cc2[nH]1,-2%,-2%,-2%,0%,-2%,-8%
COc1nc(C)ccc1-c1noc(-c2cccs2)n1,0.56µM*,u,0.5µM*,x,1.5µM*,u
Cc1occc1C(=O)N/N=C/C=C/c1ccccc1,3.5µM*,u,3.5µM*,13µM*,u,u
COc1ccc(-c2cc3c(=O)n(CC(=O)NCCCN4CCN(Cc5ccccc5)CC4)ncn3n2)cc1,u,u,u,x,1.5µM*,u
CCOC(=O)N1CCN(C(=O)CCc2ccc(S(=O)(=O)NCCc3ccccc3)cc2)CC1,0%,4%,1%,-24%,2%,15µM*
Cc1ccc(NC(=O)Nc2ncccc2C)cc1,2.8µM*,28%,2µM*,10µM*,7.6µM*,u
COc1ccc(/C=C2\C(=O)NC(=S)N2C(=O)c2ccc(F)cc2)cc1,-1%,-1%,-3%,-21%,12µM*,6%
O=C(O)c1ccc(NC(=O)c2ccc(Cl)cc2)c(NC(=O)c2ccc(Cl)cc2)c1,-1%,2%,21%,x,u,-3%
O=c1c(-c2ccc(O)cc2)coc2cc(OC3OC(CO)C(O)C(O)C3O)cc(O)c12 (stereo unspecified),u,15µM*,u,u,24µM*,u
O=C(Nc1cccnc1Cl)C1CCCN(c2ncnc3c2nc2n3CCCCC2)C1 (stereo unspecified),-6%,-5%,-4%,x,-1%,15µM*
CCCCn1c(N)c(N(CC)C(=O)c2cccc(OC)c2)c(=O)[nH]c1=O,0%,-3%,1%,u,0%,-2%
CC1CCCCC12NC(=O)N(CC(=O)c1ccc3c(c1)OCO3)C2=O (stereo unspecified),11%,1%,6%,x,-15%,26%
COc1ccc(NC(=O)Nc2ccc(N3CCOCC3)c3nonc23)c(OC)c1,0%,6%,-3%,7%,-1%,18%
COc1ccc(OC)c(NC(=O)Nc2ccc3c(c2)OCO3)c1,4%,0%,8%,x,27µM*,0%
O=S(=O)(Nc1nc2ccccc2nc1N1CCc2ccccc2C1)c1ccc(Br)cc1,-2%,u,-2%,u,15µM*,u
O=C(CCSc1nnc(-c2ccccc2)o1)N1CCOCC1,10%,3%,3%,u,u,u
O=C(Oc1ccc(C(=S)N2CCOCC2)cc1)c1ccccc1F,-3%,5%,6%,x,u,16%
SMILES,NPC1 prom act,ELG1 genotox,Rab9 promoter act,SMN2 splice enh,FLuc counter,ELG1 repair inh
Cn1cc(Cl)c(-c2nc3ccccc3[nH]2)n1,2.5µM*,10µM*,3.5µM*,16µM*,17µM*,u
N/N=C(\Cc1cscn1)c1ccc(O)cc1O,-9%,1%,-8%,x,1%,23µM*
Cc1oc(-c2ccc(C(=O)NCCc3ccc(Cl)cc3)cc2)nc1CSc1ccccc1,x,x,x,x,-1%,x
CCOc1ccc(N=Cc2c(C)[nH]n(-c3nc4ccccc4[nH]3)c2=O)cc1,25%,3%,u,12%,8.5µM*,u
O=C(COC(=O)CNC(=O)c1ccc(Cl)c([N+](=O)[O-])c1)NC(=O)c1ccccc1,2%,0%,1%,x,-7%,3%
OCC1(O)OC[C@@H](O)[C@H]1O (stereo partly specified),0%,-4%,1%,x,-2%,5%
Cc1c(C(=O)Nc2ccc(F)cc2)c2ccccn2c1CCc1ccncc1,u,-2%,u,u,u,-25%
CCCCNC(=O)CCn1c(=O)c2ccccc2n(Cc2ccc(F)cc2)c1=O,-1%,-1%,-5%,10%,-1%,11%
CC[N+](C)(CC)CC(O)COCC1COc2ccccc2O1 (stereo unspecified),-1%,1%,-5%,27%,0%,28%
CCOC(=O)NNC(=S)Nc1c(C)n(C)n(-c2ccccc2)c1=O,-2%,-4%,-4%,x,8%,-14%
C(=N\n1cnnc1)/c1ccc(N2CCOCC2)cc1,1%,12%,7%,2%,u,16%
Nc1nc2nn(-c3ccccc3)nc2c(=O)[nH]1,2µM*,u,2.8µM*,x,4.8µM*,u
CC1CCN(C(=O)CSc2nc3ccccc3s2)CC1,2.8µM*,12µM*,2.8µM*,u,12µM*,u
COc1ccccc1-n1cnnc1SCC(=O)Nc1cc(C(C)(C)C)nn1-c1ccccc1,1%,-7%,1%,-34%,-1%,u
BrCCOCCOc1ccc2ccccc2c1,u,u,u,u,15µM*,u
N#Cc1ccc(-c2ccc(F)cc2)nc1SCC(=O)Nc1sc2c(c1C#N)CCC2,-6%,0%,-2%,-28%,0%,6.5µM*
CCNc1nc(NCC)n2c(SCC(=O)Nc3cc(OC)ccc3OC)nnc2n1,9%,-1%,9%,x,6%,-4%
O=C(O)C[C@H]1OCC=C2C[N@@+]3([O-])CC[C@]45c6ccccc6N[C@@H]4[C@@H]1[C@H]2C[C@H]53,x,x,x,8%[9.22 µM],x,x
Cc1sc2nc(CSc3ccccc3)nc(N3CCC(C(N)=O)CC3)c2c1C,-3%,-9%,-1%,11%,-11%,u
CC(C)(C)n1cnc2cc(NCc3ccccc3O)ccc21,28%,17%,8%,x,12µM*,u
CCOc1ccc(C(=O)Nn2cnnc2)cc1,12%,1%,1%,-2%,-4%,22%
